# Experimental data reported in PubChem BioAssay (Tox21).
# Values joined by “and” are separate entries in the source; they are usually repeats but may differ in a detail not shown here. Equal values may be shown once. Results filed as inconclusive are left out. A call without a number means that no potency is given here. A structure can be active in one record and inactive in another. Active and inactive are the calls of the source. Calls come from the whole dose curve; as a rule, active = well fitted cell-killing curve with a large enough effect in the repeat runs; inconclusive = weak or mixed curves, or effect the other way; inactive = no such curve, though single readings can be large or run the other way.
# Assay: qHTS assay to identify small molecule antagonists of the thyroid receptor (TR) signaling pathway - cell viability counter screen (AID 743064); note: nearly all actives have a fitted effect of over 50% in size
# Conditions: GH3.TRE-Luc viability, CellTiter-Fluor, 24 h; series mostly up to 70.3 µM
# How it was run: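 Rat GH3 pituitary tumor cells stably expressing two TR response elements driving luciferase were plated, rested 4 h, then dosed with library compounds and T3 (1 nM final). After 23.5 h at 37 °C, CellTiter-Fluor was added for 30 min and fluorescence recorded.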
# Potency is the fitted concentration of half-maximal effect.
row,SMILES,Potency
1,CN(C)c1nc(=O)n(C2CCCCC2)c(=O)n1C,inactive
2,Clc1ccc(C(Cl)(Cl)Cl)cc1,inactive
3,CCOP(=S)(OCC)SCn1c(=O)oc2cc(Cl)ccc21,inactive
4,COc1ccc(O)c(C(C)(C)C)c1,inactive
5,CC1=C(C(=O)Nc2ccccc2)SCCO1,inactive
6,CCCCOCCOC(C)=O,inactive
7,CNC(=O)Oc1cccc2c1OC(C)(C)C2,inactive
8,O=NN(c1ccccc1)c1ccccc1,inactive
9,O=C(O)CF,inactive
10,CCOP(=S)(OCC)SCSC(C)(C)C,inactive
11,CCOS(=O)(=O)OCC,inactive
12,ClC(Cl)=C(Cl)C(Cl)=C(Cl)Cl,inactive
13,CC1(C)Cc2cccc(O)c2O1,inactive
14,CC(C)COC(=O)c1ccccc1C(=O)OCC(C)C,inactive
15,N#Cc1cccnc1,inactive
16,ClC(Cl)(Cl)c1ccccc1,inactive
17,CCCCOCC1CO1 (configuration not stated),inactive
18,CCCCCCCCCCCCCl,inactive
19,CCC1(c2ccc(N)cc2)CCC(=O)NC1=O (configuration not stated),inactive

row,SMILES,Potency
1,C=C(C)C#N,inactive
2,Cc1cccc(N=Nc2ccc(N(C)C)cc2)c1,inactive
3,O=NN1CCOCC1,inactive
4,c1ccc2c(c1)Nc1ccccc1S2,inactive
5,CC[n+]1c(-c2ccccc2)c2cc(N)ccc2c2ccc(N)cc21,inactive and 54.2 µM (active)
6,COc1ccc(C=O)cc1OC,inactive
7,CC(C)Nc1nc(Cl)nc(NC(C)C)n1,inactive
8,O=[N+]([O-])/N=C1\NCCN1Cc1ccc(Cl)nc1,inactive
9,CCOC(=O)c1ccccc1N,inactive
10,CN(C)P(=O)(N(C)C)N(C)C,inactive
11,CCCCOC(=O)COC(=O)c1ccccc1C(=O)OCCCC,inactive
12,CC(C)=CC1C(C(=O)OCc2cccc(Oc3ccccc3)c2)C1(C)C (configuration not stated),inactive
13,Clc1cccc(C(Cl)(Cl)Cl)n1,inactive
14,CSc1nc(NC(C)C)nc(NC(C)C)n1,inactive
15,CNC(=O)CSP(=S)(OC)OC,inactive
16,OC(c1ccc(Cl)cc1)(c1cncnc1)c1ccccc1Cl (configuration not stated),inactive
17,CCC/C=N/O,inactive
18,C[C@]12CCC(=O)C=C1CC[C@@H]1[C@@H]2CC[C@@]2(C)[C@H]1CC[C@]2(C)O,inactive and 61.4 µM (active)
